{"source": "paper PMC4336329", "about": "(PLoS ONE, 2015)", "note": "Among all 310,000 compounds or so, about 14,000 (4.5%) showed an effect of 50% or more. The effect is printed as a negative number. Many of the other results were omitted from the sample, so strong results are more common in it than they were.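 Note: peak tail current of the secondary pulse compared with the same well before compound.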", "data": [{"biological_target": "human ether-à-go-go-related gene (hERG) potassium channel (human, UniProt Q12809)", "sequence (Q12809 whole entry, looked up)": "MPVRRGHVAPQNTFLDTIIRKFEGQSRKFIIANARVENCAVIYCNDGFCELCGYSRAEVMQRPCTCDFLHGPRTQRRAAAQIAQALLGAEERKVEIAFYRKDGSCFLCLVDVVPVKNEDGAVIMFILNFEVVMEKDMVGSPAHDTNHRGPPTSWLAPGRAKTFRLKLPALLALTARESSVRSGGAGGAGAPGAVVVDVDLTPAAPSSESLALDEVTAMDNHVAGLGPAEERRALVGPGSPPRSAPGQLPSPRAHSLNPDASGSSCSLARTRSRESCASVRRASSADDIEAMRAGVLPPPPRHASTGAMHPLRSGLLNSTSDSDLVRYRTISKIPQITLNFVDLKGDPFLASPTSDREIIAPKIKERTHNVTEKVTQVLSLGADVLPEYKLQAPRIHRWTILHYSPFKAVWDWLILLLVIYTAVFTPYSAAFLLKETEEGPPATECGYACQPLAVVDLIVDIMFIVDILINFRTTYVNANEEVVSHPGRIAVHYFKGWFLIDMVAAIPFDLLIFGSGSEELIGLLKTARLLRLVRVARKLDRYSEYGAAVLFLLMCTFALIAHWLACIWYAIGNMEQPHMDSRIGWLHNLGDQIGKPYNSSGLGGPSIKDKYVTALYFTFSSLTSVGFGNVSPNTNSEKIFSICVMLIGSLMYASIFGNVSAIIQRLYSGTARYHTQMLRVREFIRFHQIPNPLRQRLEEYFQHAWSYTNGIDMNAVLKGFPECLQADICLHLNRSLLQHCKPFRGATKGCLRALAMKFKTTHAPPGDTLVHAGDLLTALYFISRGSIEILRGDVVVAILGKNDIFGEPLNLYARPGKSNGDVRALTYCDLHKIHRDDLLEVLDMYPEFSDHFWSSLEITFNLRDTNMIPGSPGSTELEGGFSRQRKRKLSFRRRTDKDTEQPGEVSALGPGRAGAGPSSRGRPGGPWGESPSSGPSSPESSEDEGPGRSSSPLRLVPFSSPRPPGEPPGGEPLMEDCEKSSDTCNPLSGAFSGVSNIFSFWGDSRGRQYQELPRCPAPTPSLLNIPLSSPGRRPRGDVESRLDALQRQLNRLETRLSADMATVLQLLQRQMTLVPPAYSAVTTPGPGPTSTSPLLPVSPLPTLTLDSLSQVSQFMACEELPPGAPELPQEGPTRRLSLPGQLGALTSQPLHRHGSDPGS", "experiment": "primary screen, population patch clamp on CHO cells stably expressing hERG; higher = less effect of the substance", "units": {"hERG current change (%, negative = inhibition) at 10uM": "%"}, "values": [{"smiles": "O=C(NCCCc1ccccc1)c1cc(COc2c(F)cccc2F)on1", "hERG current change (%, negative = inhibition) at 10uM": -6.23}, {"smiles": "O=C(Cn1nc(C(=O)O)c2ccccc2c1=O)Nc1ccc(F)cc1", "hERG current change (%, negative = inhibition) at 10uM": 8.44}, {"smiles": "CCOCCCNCc1ccc(OCc2ccccc2C)c(OC)c1.Cl", "hERG current change (%, negative = inhibition) at 10uM": -24.4}, {"smiles": "Cc1ccc(S(=O)(=O)NNC(=S)Nc2ccccc2)cc1", "hERG current change (%, negative = inhibition) at 10uM": 3.05}, {"smiles": "O=C(COC(=O)c1ccc(Br)cc1)Nc1cccnc1Cl", "hERG current change (%, negative = inhibition) at 10uM": -3.51}, {"smiles": "COc1cc2c3c(c1OC)C1(C=CC(=O)C=C1)CC3N(C(=O)c1ccccc1)CC2", "note": "(centres unmarked)", "hERG current change (%, negative = inhibition) at 10uM": -18.6}, {"smiles": "O=C1c2ccccc2C(Nc2ccc3c(c2)OCCO3)N1Cc1ccccc1", "note": "(centres unmarked)", "hERG current change (%, negative = inhibition) at 10uM": -18.2}, {"smiles": "COc1ccc(-c2cc(=O)[nH]c(=O)[nH]2)cc1", "hERG current change (%, negative = inhibition) at 10uM": -3.74}, {"smiles": "C=CCNC(=O)C1CCN(c2nc(C)cc(-c3ccccc3)n2)CC1", "hERG current change (%, negative = inhibition) at 10uM": -51.3}, {"smiles": "COC(=O)C1=C(Nc2ccc(OC)cc2)C=C(C)C(C(=O)OC)C1c1ccc(C)cc1", "note": "(centres unmarked)", "hERG current change (%, negative = inhibition) at 10uM": 18.9}, {"smiles": "CC1(C)C(=O)Nc2ccccc2N1C(=O)COc1ncnc2c(Cl)cc(Cl)cc12", "hERG current change (%, negative = inhibition) at 10uM": -9.51}, {"smiles": "Cc1ccc(NC(=O)Cn2nnc(-c3ccc4c(c3)OCO4)n2)cc1F", "hERG current change (%, negative = inhibition) at 10uM": 11}, {"smiles": "CN(C)CCN(C(=O)c1ccc(N2C(=O)CCC2=O)cc1)c1nc2cc3c(cc2s1)OCO3.Cl", "hERG current change (%, negative = inhibition) at 10uM": 0.227}, {"smiles": "CC1CCC(C(C)C)C(OCC(O)CN2CCOCC2)C1.Cl", "note": "(centres unmarked)", "hERG current change (%, negative = inhibition) at 10uM": -0.613}, {"smiles": "COc1cc(C(=O)NC(=S)Nc2ccc(NC(=O)c3ccco3)cc2)cc(OC)c1OC", "hERG current change (%, negative = inhibition) at 10uM": -6.61}, {"smiles": "Cc1ccc(-c2nc(CS(=O)(=O)CC(=O)N3CCc4ccccc4C3)c(C)o2)cc1", "hERG current change (%, negative = inhibition) at 10uM": -16}, {"smiles": "O=C(CNc1cccc(S(=O)(=O)N2CCCCC2)c1)Nc1cccc(F)c1", "hERG current change (%, negative = inhibition) at 10uM": -9.9}, {"smiles": "N#Cc1nc(-c2ccc(OCc3ccccc3)cc2)oc1NCc1ccco1", "hERG current change (%, negative = inhibition) at 10uM": 7.75}, {"smiles": "CCC(=O)N(CCc1ccc(OC)c(OC)c1)Cc1cc2ccc(C)cc2n2nnnc12", "hERG current change (%, negative = inhibition) at 10uM": -76.8}, {"smiles": "COc1ccc(C(CNS(=O)(=O)c2ccc(F)cc2)N2CCN(C)CC2)cc1", "note": "(centres unmarked)", "hERG current change (%, negative = inhibition) at 10uM": -32.5}, {"smiles": "COc1cccc(C2c3[nH]c4ccccc4c3CCN2Cc2cnc(C)s2)c1OC", "note": "(centres unmarked)", "hERG current change (%, negative = inhibition) at 10uM": 2.51}, {"smiles": "COc1cccc(Cn2c(Oc3cccc(C)c3)nc3c2c(=O)n(C)c(=O)n3C)c1", "hERG current change (%, negative = inhibition) at 10uM": -9.7}, {"smiles": "O=C(CN1CCCC1)Nc1ccc(OCc2ccccc2)cc1", "hERG current change (%, negative = inhibition) at 10uM": -54.1}, {"smiles": "Cc1ccc(CN2C(=O)CNC2=S)cc1", "hERG current change (%, negative = inhibition) at 10uM": 9.68}, {"smiles": "COc1ccc(S(=O)(=O)NCC(c2ccc(C)cc2)N2CCN(C)CC2)cc1", "note": "(centres unmarked)", "hERG current change (%, negative = inhibition) at 10uM": -51.9}, {"smiles": "Cc1ccc2cc(C(=O)O)c(C)nc2c1", "hERG current change (%, negative = inhibition) at 10uM": 11.6}, {"smiles": "NC1=NC(=O)/C(=C/c2ccccc2OS(=O)(=O)c2ccccc2)S1", "hERG current change (%, negative = inhibition) at 10uM": 5.2}, {"smiles": "CCCCC(CC)CNC(=O)C1C2C=CC(C2)C1C(=O)O", "note": "(centres unmarked)", "hERG current change (%, negative = inhibition) at 10uM": -4.63}, {"smiles": "CC(C)CC(NC(=O)C1CCC(C)CC1)C(=O)NCc1ccccn1", "note": "(centres unmarked)", "hERG current change (%, negative = inhibition) at 10uM": 18}, {"smiles": "COc1ccccc1NC(=O)/C(=C\\c1cccnc1)NC(=O)c1ccccc1", "hERG current change (%, negative = inhibition) at 10uM": -65.5}, {"smiles": "Cc1ccc2sc(N3CCN(C(=O)c4ccc([N+](=O)[O-])o4)CC3)nc2c1C", "hERG current change (%, negative = inhibition) at 10uM": 3.89}, {"smiles": "COc1ccccc1NC(=O)Nc1nn(C)c2cccc(N(C)C)c12", "hERG current change (%, negative = inhibition) at 10uM": 11}, {"smiles": "CC(NC(=O)CN1CCN(c2cccc(Cl)c2)CC1)c1ccccc1", "note": "(centres unmarked)", "hERG current change (%, negative = inhibition) at 10uM": 4.34}, {"smiles": "CCCS(=O)(=O)c1nc(S(=O)(=O)c2ccc(C)cc2)c(N2CCc3ccccc3C2)s1", "hERG current change (%, negative = inhibition) at 10uM": 5.34}, {"smiles": "CCOc1ccccc1NC(=O)C(c1ccccc1)N1CCN(CC(=O)N2CCOCC2)CC1", "note": "(centres unmarked)", "hERG current change (%, negative = inhibition) at 10uM": -76.1}, {"smiles": "Cc1nnc(SCc2nnc(-c3ccccc3Br)o2)n1-c1ccccc1", "hERG current change (%, negative = inhibition) at 10uM": -14.6}, {"smiles": "CCCOC(=O)C(C)n1cnc2scc(-c3ccc(C)cc3)c2c1=O", "note": "(centres unmarked)", "hERG current change (%, negative = inhibition) at 10uM": 6.79}, {"smiles": "CCc1ccc(NC(=S)NC2CC3CCC(C2)N3Cc2ccco2)cc1", "note": "(centres unmarked)", "hERG current change (%, negative = inhibition) at 10uM": -45.5}, {"smiles": "CCCc1nc(C)cc(N2CCN(c3ccccc3)CC2)n1.Cl", "hERG current change (%, negative = inhibition) at 10uM": -51.7}, {"smiles": "COCCCNC(=O)C(=O)N/N=C/c1ccc(OCC(=O)Nc2cccc(Cl)c2C)c(OC)c1", "hERG current change (%, negative = inhibition) at 10uM": -0.6}, {"smiles": "O=C(Nc1ccccc1)c1ccc2c(c1)OCCCO2", "hERG current change (%, negative = inhibition) at 10uM": -10.7}, {"smiles": "COc1ccccc1C(=O)N/C(=C\\c1ccc(Br)cc1)C(=O)NCC(=O)O", "hERG current change (%, negative = inhibition) at 10uM": 1.78}, {"smiles": "CCOc1ccc(N(C(=O)CNC(=O)c2ccco2)C(C(=O)NC2CCCC2)c2ccncc2)cc1", "note": "(centres unmarked)", "hERG current change (%, negative = inhibition) at 10uM": -10.7}, {"smiles": "COc1ccc(/C=N\\N2CCN(Cc3ccccc3Cl)CC2)cc1.Cl", "hERG current change (%, negative = inhibition) at 10uM": -62.4}, {"smiles": "CCc1cc(C(=O)OC)c(NC(=O)CSc2nccn2C)s1", "hERG current change (%, negative = inhibition) at 10uM": -56.9}, {"smiles": "CC(=O)N1CCN(Cc2nc3cc(NC(=O)Cn4nc(C)c5ccccc5c4=O)ccc3n2C)CC1", "hERG current change (%, negative = inhibition) at 10uM": 17.9}, {"smiles": "CN(C)CCn1c2c(c(SCC(=O)Nc3cccc4ccccc34)nc1=O)CCCC2", "hERG current change (%, negative = inhibition) at 10uM": -40.4}, {"smiles": "CCOC(=O)C1CCN(C(=O)CSc2n[nH]c(=O)[nH]c2=O)CC1", "hERG current change (%, negative = inhibition) at 10uM": 7.16}, {"smiles": "O=C(c1cccs1)N1CCC(N2CCN(c3ccccc3)CC2)CC1", "hERG current change (%, negative = inhibition) at 10uM": -51.2}, {"smiles": "COc1cccc(CNC(=O)C(C)n2nc(C)n3c(cc4occc43)c2=O)c1", "note": "(centres unmarked)", "hERG current change (%, negative = inhibition) at 10uM": 7.17}, {"smiles": "F[B-](F)(F)F.O=[N+]([O-])c1ccc2nc(-[n+]3c(-c4ccccc4)cc(-c4ccccc4)cc3-c3ccccc3)[nH]c2c1", "hERG current change (%, negative = inhibition) at 10uM": -61.8}, {"smiles": "O=C(c1ccc(F)cc1)N1CCCCC(Sc2nnc3ccccn23)C1=O", "note": "(centres unmarked)", "hERG current change (%, negative = inhibition) at 10uM": -59.9}, {"smiles": "Cc1cc2c(cc1S(=O)(=O)CCC(=O)N(C)Cc1ccccc1)OCC(=O)N2", "hERG current change (%, negative = inhibition) at 10uM": -35}, {"smiles": "CN1CCN(C(CNC(=O)C(=O)Nc2ccc3c(c2)OCCO3)c2ccc(F)cc2)CC1", "note": "(centres unmarked)", "hERG current change (%, negative = inhibition) at 10uM": -46.2}, {"smiles": "CC(C)(C)N=Cc1cc(-c2ccccc2)sc1O", "hERG current change (%, negative = inhibition) at 10uM": -17.2}, {"smiles": "CC(C)CN(C(=O)c1ccc(N2CCCC2=O)cc1)c1c(N)n(Cc2ccccc2)c(=O)[nH]c1=O", "hERG current change (%, negative = inhibition) at 10uM": 19.6}, {"smiles": "Cc1[nH]c(C)c(S(=O)(=O)N2CCCCC2)c1C(=O)N1CCCCC1", "hERG current change (%, negative = inhibition) at 10uM": 4.27}, {"smiles": "CC(C)N1CCc2c(sc(NC(=O)c3ccc(C(=O)c4ccccc4)cc3)c2C(N)=O)C1.Cl", "hERG current change (%, negative = inhibition) at 10uM": -38.2}, {"smiles": "COc1cc(/C=C/C(=O)O)cc(S(=O)(=O)Nc2ccccc2Cl)c1OC", "hERG current change (%, negative = inhibition) at 10uM": 18.8}]}]}
